# Biological target: Torsin-1A-interacting protein 1 (Homo sapiens) (UniProt Q5JTV8)
# Assay: compound microarray binding of lysate hLAP1 – cell lysate, small-molecule microarray, COS7 lysate, 635/667 nm fluorescence, primary screen (AID 1116)
# Conditions: 635 nm fluorescence, higher = more signal
# Chain of Torsin-1A-interacting protein 1 (Homo sapiens) (Q5JTV8 whole entry, looked up): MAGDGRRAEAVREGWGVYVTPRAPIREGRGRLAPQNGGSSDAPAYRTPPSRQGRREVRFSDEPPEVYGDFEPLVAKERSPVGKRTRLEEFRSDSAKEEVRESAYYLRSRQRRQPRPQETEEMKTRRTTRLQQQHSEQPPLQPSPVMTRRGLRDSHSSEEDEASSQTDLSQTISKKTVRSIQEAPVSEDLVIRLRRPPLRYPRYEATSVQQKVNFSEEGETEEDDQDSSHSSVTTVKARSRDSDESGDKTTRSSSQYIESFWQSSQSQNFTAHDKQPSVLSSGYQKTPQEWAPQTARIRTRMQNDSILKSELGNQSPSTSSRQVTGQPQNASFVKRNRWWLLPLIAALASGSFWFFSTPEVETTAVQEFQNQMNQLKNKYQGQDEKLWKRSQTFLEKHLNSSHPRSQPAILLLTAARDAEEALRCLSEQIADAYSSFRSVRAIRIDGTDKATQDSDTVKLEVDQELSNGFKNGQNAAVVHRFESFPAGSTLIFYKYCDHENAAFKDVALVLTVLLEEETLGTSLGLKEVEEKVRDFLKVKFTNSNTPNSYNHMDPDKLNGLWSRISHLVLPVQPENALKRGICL
row,Compound,composite z-score
1,CC(C)(C)OC(=O)CC[C@]1(C(=O)NCCN2CCOCC2)N=C(c2ccc(OCCCO)cc2)O[C@H]1c1ccccc1,-0.299
2,C=CC[C@@]12N=C(c3ccc(OCCCO)cc3)O[C@@H]1c1ccccc1N(CCS(=O)(=O)c1ccccc1)C2=O,0.676
3,CCOC(=O)C[C@H]1[C@H](OC(=O)c2ccccc2-c2ccccc2)[C@@H](NC(=O)CC(C)C)c2cc(OCCCO)ccc2N1C(=O)c1ccc2ccccc2n1,0.171
4,COc1ccc(C(O)C2C=CC3C(=O)N(c4ccccc4)C(=O)C3N2Nc2ccccc2)cc1OCc1ccccc1 (stereo not drawn),0.618
5,NCCCCCNC(=O)[C@@H]1C[C@@H]2C(=O)N[C@@H](CCCCN)C(=O)N2[C@@H]1c1cccc(OCCO)c1,1.97
6,CCCCC(CC)C(O)C1C=CC2C(=O)N(c3ccccc3)C(=O)C2N1Nc1ccc([N+](=O)[O-])cc1 (stereo not drawn),0.513
7,CC(C)(C)OC(=O)CC[C@]1(C(=O)O)N=C(c2ccc(OCCCO)cc2)O[C@H]1c1ccccc1CN=[N+]=[N-],0.69
8,C=C(/C(=C/C[C@@H](OC(=O)c1ccncc1)c1ccccc1OCCO)c1cc(C(=O)OC)ccc1OC)C(C)C,0.568
9,O=C1O[C@@H](c2ccccc2)[C@@H](c2ccccc2)N2[C@@H](c3ccccc3OCCO)[C@]3(C(=O)Nc4ccccc43)[C@@H](C(=O)NC[C@H](O)c3ccccc3)[C@H]12,1.35
10,COCCOC(=O)N1C(=O)[C@@]2(c3cc(C#CC4(O)CCCCCC4)ccc31)[C@H](c1ccccc1OCCO)N1[C@H](c3ccccc3)[C@H](c3ccccc3)OC(=O)[C@H]1[C@@H]2C(N)=O,0.425
11,O=c1cccc(-c2cccc(Cl)c2)o1,0.432
12,COCCOC(=O)N1C(=O)[C@@]2(c3cc(C#CC4=CCCCC4)ccc31)[C@H](C(=O)N1CCN(c3ncccn3)CC1)[C@H]1C(=O)O[C@H](c3ccccc3)[C@H](c3ccccc3)N1[C@@H]2c1ccc(O)cc1,1.28
13,COCC(=C=CC[C@H](O)c1ccc(OCCO)cc1)C[C@H](O)COCc1ccccc1,1.52
14,C=C[C@@H](COC(C)=O)NS(=O)(=O)c1ccc(Br)cc1,-0.0651
15,O=C1C2C=CC(C(O)c3cc(C(F)(F)F)cc(C(F)(F)F)c3)N(Nc3ccc([N+](=O)[O-])cc3)C2C(=O)N1c1ccccc1 (stereo not drawn),0.185
16,CC(=O)NCCCC[C@@H]1NC(=O)[C@@H]2C[C@H](C(=O)O)[C@H](c3ccc(O)cc3)N2C1=O,-0.998
17,COCCOC(=O)N1C(=O)[C@@]2(c3cc(C#CC4=CCCCC4)ccc31)[C@H](c1ccc(O)cc1)N1[C@H](c3ccccc3)[C@H](c3ccccc3)OC(=O)[C@H]1[C@@H]2C(=O)Nc1nc2ccccc2s1,1.12
18,CC(C)CNC(=O)[C@@H]1c2ccccc2C(=O)N(Cc2cc(F)cc(C(F)(F)F)c2)[C@H]1c1ccc(CO)cc1,0.662
19,C=C(C(=O)CC[C@H](OC(C)=O)c1cccc(OCCO)c1)C(C)C,-0.397
20,O=C1O[C@@H](c2ccccc2)[C@@H](c2ccccc2)N2[C@@H](c3ccc(O)cc3)[C@]3(C(=O)Nc4ccc(C#CCCO)cc43)[C@@H](C(=O)NC[C@H](O)c3ccccc3)[C@H]12,-0.138
21,CCCN1C(=O)[C@]2(Cc3ccccc3)N=C(c3ccc(OCCCO)cc3)O[C@@H]2c2ccccc21,0.42
22,C[C@H]1C2=C3C(CC[C@H]4C(OCc5ccc(F)cc5C(F)(F)F)OC[C@](C)([C@@H]34)N(C(=O)OC(C)(C)C)C2)C2COC(=O)OCC21 (stereo partly drawn),0.908
23,O=C1c2ccccc2[C@](Cc2ccccc2I)(C(=O)NCCN2CCOCC2)[C@H](c2ccc(CO)cc2)N1Cc1ccccc1,0.496
24,COC(=O)[C@@]1(Cc2ccc(OC)cc2)[C@H]2c3cc(C(=O)N(C)C)n(Cc4nc5ccccc5[nH]4)c3C[C@H]2CN1C(=O)c1ccccc1,0.564
25,C[C@]1(C(=O)NC2CC2)c2ccccc2C(=O)N(Cc2ccc(OC(F)(F)F)cc2)[C@H]1c1ccc(CO)cc1,0.297
26,CN(C)CCCNC(=O)[C@@H]1c2ccccc2C(=O)N(CC23CC4CC(CC(C4)C2)C3)[C@H]1c1ccc(CO)cc1,0.858
27,CC1CC/C=C\[C@H]2OC34C=CCN(C(C)C)C(=O)[C@H]3N(CCCCCO)C(=O)[C@@H]4C2C(=O)O1 (stereo partly drawn),-0.753
28,C=CCOC(=O)[C@H]1[C@@H]2C(=O)O[C@@H](c3ccccc3)[C@@H](c3ccccc3)N2[C@@H](c2ccc(OCCOC(=O)[C@H]3C[C@H]4C(=O)N[C@@H](Cc5ccccc5)C(=O)N4[C@H]3c3cccc(OCCO)c3)cc2)[C@]12C(=O)Nc1ccc(I)cc12,1.25
